The results in this text go back to publication PMC6792352, “Limited Chemical Structural Diversity Found to Modulate Thyroid Hormone Receptor in the Tox21 Chemical Library” (Environmental Health Perspectives, 2019).

The structures appear in SMILES notation.

The test system of the test is thyroid hormone receptor (endogenous TRα and TRβ). The arrangement: species or system GH3-TRE-Luc (rat pituitary); GH3-TRE-Luc luciferase reporter, antagonist mode against 1 nM T3, loss of signal, qHTS. The note with it: read-out: Average AC50 (uM) GH3-TRE-Antag, antagonist mode, 1 nM T3, no GH3 cytotoxicity hit.
In the case of `COc1ccc2c(c1OC)CN1CCc3cc4c(cc3[C@@H]1C2)OCO4` [Canadine], the half-maximal activity concentration (AC50) (as a rule, the concentration giving half of the maximal activity seen) is more than 20 µM.
For `C#C[C@]1(O)CC[C@H]2[C@@H]3CCC4=CC(=O)CC[C@]4(C)[C@H]3CC[C@@]21C` [Ethisterone], the AC50 came out at 7.79 µM.
For `O=c1c(-c2ccc(O)cc2)coc2cc(O)ccc12` [Daidzein] the value was 87.6 µM.
